Only some compounds are listed: those with a hit (about 6% of all), similar ones and a draw of the others.
D3 ag: agonists of human D3 dopamine receptor; AID 652048; max activation, %; 0.58% of 410,000 active; D3R DiscoveRx beta-arrestin cells, luminescence, 90 min; in the data active = max activation above about 30%; note: 0% is about no effect
Target sequence (P35462 whole entry, looked up): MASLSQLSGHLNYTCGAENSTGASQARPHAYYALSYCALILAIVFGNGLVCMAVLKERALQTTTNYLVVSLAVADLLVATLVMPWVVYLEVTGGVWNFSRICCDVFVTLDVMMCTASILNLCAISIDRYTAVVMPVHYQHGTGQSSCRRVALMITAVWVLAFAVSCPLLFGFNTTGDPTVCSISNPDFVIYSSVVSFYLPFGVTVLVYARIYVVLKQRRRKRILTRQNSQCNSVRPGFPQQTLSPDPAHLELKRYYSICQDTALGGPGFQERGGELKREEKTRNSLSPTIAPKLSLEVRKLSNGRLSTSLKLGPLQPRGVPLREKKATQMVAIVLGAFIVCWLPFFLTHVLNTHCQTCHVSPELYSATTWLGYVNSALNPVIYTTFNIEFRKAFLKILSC
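Cells at 1500/well, incubated overnight, then treated with pinned compounds (dopamine as control) for 90 min at 37 degrees C. DiscoveRx reagent added for 30 - 60 minutes at room temperature; luminescence read.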
D1 ag: human D1 receptor agonism. P21728. HEK293 T-REx D1 cells, calcium flux, agonist mode. activation, % at 2 µM. 1% of 360,000 active. AID 504660; in the data active = activation above about 30%; note: 0% is about no effect
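Tetracycline-induced HEK293 TREx D1 cells, force-coupled to calcium signalling, were dye-loaded with a no-wash calcium kit. Compound was pin-added after a 10 s baseline. Fluorescence was read kinetically at 1 cycle/s for 180 s, with calcium rises flagged as agonism.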
D1 antag: antagonists of human D1 dopamine receptor. P21728. HEK293 TREx D1 cells, calcium flux, dopamine EC80; active compounds read low. activity change, negative = inhibition, % at 10 µM. 3.2% of 360,000 active; in the data active = activity change below about -30%; note: % is set by controls: 0 for no effect and ±100 for the full control effect
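Tetracycline-induced HEK293 Trex D1 cells, force-coupled to calcium, dye-loaded; compounds added and read 180 s, then EC80 dopamine added and calcium flux tracked kinetically another 180 s.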
D1 potentiator: human D1 dopamine receptor positive modulation | 0.036% of 360,000 active | potentiation, % at 10 µM | P21728 | HEK293 TREx D1 cells, calcium flux, dopamine EC20 potentiation; in the data active = potentiation above about 30%; note: 0% is about no effect
D3 antag: blocks the human D3 dopamine receptor. max response, negative = inhibition, %. 2.5% of 360,000 active. D3R cells, DiscoveRx beta-arrestin luminescence, antagonist mode; active compounds read low. P35462; in the data active = max response below about -50%; inconclusive = no clear call, values can overlap the other calls; note: % is set by controls: 0 for no effect and ±100 for the full control effect
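Cells expressing the human receptor were seeded at 1500 cells/well, incubated overnight at 37 degrees C in 5% CO2, then exposed to library compounds with dopamine controls for 90 minutes at 37 degrees C before luminescent detection.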
* marks the source's active call; other numbers are inactive results; ? = inconclusive; . = no result given.

SMILES | D3 ag | D1 ag | D1 antag | D1 potentiator | D3 antag
Cc1ccc(F)cc1NC(=O)c1c(-c2ccccc2)noc1C | 1.8 | 2.1 | -4.8 | . | -50.0*
CN(CC1CCCN(CCc2cccc(C(F)(F)F)c2)C1)C(=O)c1ccco1 (stereo not drawn) | -12.7 | 3.5 | -39.8* | 10.7 | -62.9*
CCCSc1nnc2c(n1)OC(c1sccc1C)Nc1ccccc1-2 (stereo not drawn) | 4.5 | -1.2 | -0.5 | -0.1 | .
CCSc1cc(C2C(C#N)=C(N)OC(C)=C2C(=O)OC)c(C)o1 (stereo not drawn) | -1.3 | 5.9 | -1.2 | 0.3 | -67.2*
Cc1cccc(-c2nnc(C3CCN(S(=O)(=O)c4cccc(Cl)c4)CC3)o2)c1 | -6.3 | -1.9 | -9.5 | -0.1 | .
COc1ccc(S(=O)(=O)N2CCCCC2c2cc(C(=O)N3CCOCC3)no2)cc1 (stereo not drawn) | -6.6 | . | . | . | -96.4*
Cc1c(O)ccoc1=O | 17.1 | -1.2 | -1.1 | -1.7 | 1.5
CN(c1ccc(C(=O)N2CCCCCC2)cc1)S(=O)(=O)c1ccc(Cl)cc1 | 2.9 | 17.2 | -38.5* | -8.0 | 8.2
Cc1ccc(NS(=O)(=O)c2ccc3oc(=O)c4ncn(C)c4c3c2)cc1C | 2.3 | 0.6 | 10.4 | -0.6 | .
Cc1ccc(C)c(NC(=O)Cn2c(=O)n(Cc3ccc4c(c3)OCO4)c(=O)c3ccccc32)c1 | 3.6 | 5.2 | 5.6 | -0.3 | .
COc1ccc(-n2cc(-c3ccccc3)c3c(NCCc4ccc(OC)c(OC)c4)ncnc32)cc1 | 14.4 | 1.2 | -1.5 | -0.9 | .
COC(=O)C1=C(C)NC2=C(C(=O)CC(c3cccs3)C2)C1c1ccsc1 (stereo not drawn) | -12.2 | 0.8 | -47.7* | -8.3 | ?
Cc1ccc(-c2nc3ccc(Br)cn3c2Cc2cccc(Cl)c2)cc1 | 4.8 | . | . | . | 6.6
NS(=O)(=O)c1ccc(-c2ccc(/C=C3\NC(=S)NC3=O)o2)cc1 | 43.2* | 2.3 | -10.3 | -4.0 | 1.8
Cc1ccccc1CN1CCN(CC2CC3C=CC2C3)CC1 (stereo not drawn) | -16.9 | 1.1 | 8.9 | -5.2 | -65.8*
Cc1ccc(CN2CCN(/N=C/c3ccc(C(=O)O)cc3)CC2)cc1 | 1.8 | 8.3 | 3.2 | 11.4 | -0.3
CC(=O)c1ccc(N2CCN(C(=S)Nc3cccc(F)c3)CC2)cc1 | -4.8 | 12.1 | -40.0* | -3.5 | 9.2
Cc1ccc2oc(C(=O)N(Cc3cccc(F)c3)C3CCS(=O)(=O)C3)c(C)c2c1 (stereo not drawn) | -3.5 | 6.5 | -18.1 | 2.1 | .
CCC(C)(C)NC(=O)C(c1ccc(OC)cc1)N(Cc1cccs1)C(=O)CCC(=O)Nc1cc(C)on1 (stereo not drawn) | -4.3 | 0.2 | -35.5* | -9.2 | -15.8
COc1ccc(C(CNC(=O)c2cc3ccccc3cc2OC)N2CCCC2)cc1 (stereo not drawn) | -9.6 | -0.4 | 3.1 | -2.6 | -56.2*
CCc1ccc(NC(=O)Cn2c(=O)oc3cc(S(=O)(=O)N4CCCCCC4)ccc32)cc1 | -2.3 | 13.1 | -23.5 | -1.7 | .
COc1cccc(/C=N/Nc2ncnc3c2[nH]c2ccc(C)cc23)c1OC | 4.6 | 2.8 | -34.0* | -7.4 | 25.1
COc1ccc(N2CCN(CCCNC(=O)Cn3c(-c4cccs4)cc4ccccc43)CC2)cc1 | 31.6* | 2.6 | 2.9 | -3.8 | .
CCCN1C(=O)/C(=C/c2c(N3CCNC(=O)C3CC(=O)OC)nc3c(C)cccn3c2=O)SC1=S (stereo not drawn) | . | 265.3* | -30.1* | 15.2 | .
O=C(CN1/C(=C(/O)c2ccccc2)C(=O)c2ccccc2S1(=O)=O)c1ccccc1 | -1.5 | 1.3 | -4.2 | -2.0 | -88.2*
SMILES | D3 ag | D1 ag | D1 antag | D1 potentiator | D3 antag
N#Cc1nc(/C=C/c2ccc(F)cc2)oc1N1CCCCCC1 | -9.6 | 0.5 | -5.5 | -0.8 | .
CCN(CC)C(=O)/C(=C\c1ccc2c(c1)OCO2)NC(=O)c1ccc(Br)cc1 | 10.8 | -1.3 | -30.0* | -6.7 | 12.2
CCOC(=O)Cc1ccc(NC(=O)NC(C)c2c(-n3cccc3)sc(C)c2C)cc1 (stereo not drawn) | 5.1 | 2.7 | -23.9 | -6.9 | .
CCOCCCNC(=S)NC1CC2CCC(C1)N2Cc1ccccc1 (stereo not drawn) | -12.6 | 0.3 | 2.5 | -0.6 | -62.2*
CCCN1CCCc2cc(CN(CCCN3CCOCC3)C(=O)Nc3ccc(Cl)c(Cl)c3)ccc21 | -21.0 | 0.9 | 5.1 | -4.8 | .
CNc1cc(C)nc(-n2nc(C)cc2C)n1 | 5.1 | 1.4 | 2.1 | -5.8 | ?
CCOC(=O)c1ccc(NC(=S)N2CCSC2c2ccc(OC)cc2)cc1 (stereo not drawn) | -7.4 | 40.3* | 19.4 | 9.9 | ?
C/C(=N\NC(N)=O)c1cccc(Cl)c1 | -4.8 | 3.1 | -2.8 | 5.5 | -8.8
Cc1ccc(OCC(O)CN2CCN(Cc3ccc4c(c3)OCO4)CC2)c(C)c1 (stereo not drawn) | -11.0 | 1.1 | -7.0 | 1.4 | -59.8*
Cc1nc2ccc(S(=O)(=O)NCC(=O)N3CCN(c4ccccc4)CC3)cc2s1 | 1.6 | 0.9 | -39.1* | -4.8 | 4.1
Cc1ccc2nc3c(c(N)c2c1)CCN3C | -14.6 | 6.6 | -0.9 | 0.3 | ?
C=Cc1ccc(Cn2c(C)c(CNCc3ccc(SC)cc3)c(C(=O)O)c2C)cc1 | -0.3 | -0.9 | 3.3 | -0.2 | .
COc1cccc(C(=O)Nc2ccc3nc(SCC(=O)N(C)c4ccccc4)sc3c2)c1 | 0.8 | 5.6 | -13.5 | -0.3 | .
CSCCC(NS(=O)(=O)c1ccc2c(c1)oc(=O)n2C)C(=O)N1CCN(c2cc(Cl)ccc2C)CC1 (stereo not drawn) | -13.2 | 1.6 | -8.9 | -0.1 | .
CSc1ccccc1C(=O)NC1CCSc2ccccc21 (stereo not drawn) | 5.1 | -0.7 | -41.0* | -3.9 | 0.2
COc1cc(Cl)c(C)cc1NC(=O)CSc1cc(-c2ccccc2)nc(C)n1 | 16.4 | 1.6 | -7.5 | -2.2 | .
O=C(c1ccc(Br)o1)N1CCN(C/C=C/c2ccccc2)CC1 | -9.6 | 2.2 | -16.6 | -6.1 | -68.6*
CC[C@@H](C)[C@@H]1CN([C@@H](C)CN2CCC[C@H]2CN2C(N)=NC[C@@H]2Cc2ccccc2)C(=N)N1CCc1ccc(Cl)c(Cl)c1 | -47.6 | . | . | . | -66.2*
COc1ccc(S(=O)(=O)N2CCC(C(=O)NCC3CCCO3)CC2)cc1 (stereo not drawn) | -5.2 | -1.5 | . | -1.9 | -16.0
COCCNC(=O)C1(C)CCCN(C(=O)c2cc(F)cc(F)c2)C1 (stereo not drawn) | 6.2 | . | . | . | 7.0
Cc1cccc(NC(=O)CSc2nc3c(sc4ccccc43)c(=O)n2CCCC(=O)NC2CCCC2)c1 | -3.9 | 3.7 | -9.6 | 8.1 | .
CC(=O)Nc1ccc(C(=O)NC2CCSc3ccccc32)cc1 (stereo not drawn) | 2.1 | 0.6 | -15.9 | -8.2 | -2.7
CN(CCOc1ccc(Cl)c(Cl)c1)Cc1ccccc1 | -24.1 | 0.7 | 1.8 | 2.0 | -93.3*
C=CCSc1ncc(CO)n1Cc1ccccc1 | -5.5 | -1.0 | -50.2* | 2.3 | -12.6

Screens deposited in PubChem BioAssay by National Center for Advancing Translational Sciences (NCATS).
